Test results: PubChem BioAssay AID488835 (Broad Institute, 2010)
In all, about 1,400 compounds went through this assay and about 140 (10%) were called active.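 The calls were made as follows: active = Half-maximal inhibitory dose from the fit at or below ten times the top valid tested dose; inconclusive = Invalid fit, or flat curve showing 30 to 70% inhibition; inactive = the rest.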 Not all results are given here. Measured potencies and affinities stand elsewhere.

molecular target: Lysine-specific demethylase 4C (Homo sapiens) (UniProt Q9H3R0); assay: GASC-1 (JMJD2C) histone demethylase inhibitors, dose response, biochemical, DELFIA europium, cherry-picked samples (AID 488835); conditions: GST-JMJD2C(1-420), H3K9me3 demethylation; series mostly up to 6 µM; activity change, negative = inhibition: at the top concentration;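 also: signal is the H3K9me2 demethylation product detected by a dimethyl-specific antibody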
Sequence (Q9H3R0 1-420 limits assumed): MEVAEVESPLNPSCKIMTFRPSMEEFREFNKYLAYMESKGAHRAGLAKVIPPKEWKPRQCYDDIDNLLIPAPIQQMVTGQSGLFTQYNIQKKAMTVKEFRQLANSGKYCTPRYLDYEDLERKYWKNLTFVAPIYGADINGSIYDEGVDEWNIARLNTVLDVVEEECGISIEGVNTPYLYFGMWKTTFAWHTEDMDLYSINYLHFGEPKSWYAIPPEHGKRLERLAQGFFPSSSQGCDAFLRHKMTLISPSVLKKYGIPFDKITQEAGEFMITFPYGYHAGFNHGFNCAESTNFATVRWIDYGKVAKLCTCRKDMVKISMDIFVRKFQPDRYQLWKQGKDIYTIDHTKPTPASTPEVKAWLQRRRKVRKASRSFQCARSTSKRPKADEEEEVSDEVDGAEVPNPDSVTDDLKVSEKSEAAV

Activity change, negative = inhibition, inactive:
O=C(NCCCN1CCCC1=O)c1cc(-c2cccnc2)nc2ccc(Cl)cc12 1.3%, CCCC(=O)NC(c1cccs1)c1cc(Cl)c2cccnc2c1O (configuration not stated) -4.81%, COc1ccc(CN2CCNC(=O)C2CC(=O)NCc2csc(C(C)C)n2)c(OC)c1 (configuration not stated) -5.09%, Cc1ccc(C2=[N+]([O-])C(C)(C)CC2)cc1 6.51%, O=C(/C=C/c1cccs1)NC1CCS(=O)(=O)C1 (configuration not stated) -6.7%, CCOC(=O)c1c(NC(=O)C2CCCO2)sc2c1CCC2 (configuration not stated) 0.617% [at 1.6 µM], CC(C)(C)NC(=O)C1CCN(C(=O)c2ccc(Br)cc2)CC1 3.64%, CC1=C(C#N)C(Nc2ccc(C)cn2)(C(F)(F)F)C(=O)N1 (configuration not stated) 2.37%, Cc1csc(SCC(=O)Nc2ccccc2C)n1 2.73%, Cc1ccccc1C(=O)Nc1ccccc1C(=O)NC1CC1 5.56%, N/C(=N\NC(=O)c1ccc(Cl)cc1)c1cnccn1 -1.36%, CCCc1c(NC(=O)Nc2ccc(F)cc2)cnn1-c1ccccc1 7.81%, CC1CCN(c2ccc3c(c2)S(=O)(=O)c2cccc(C(=O)NC4CC4)c2C3=O)CC1 7.81%, CCOC(=O)CCC(=O)NCc1ccc2c(c1)cc(C)n2C 7.23%, CCN(c1ccc(NC(=O)CCNC(=O)c2ccco2)cc1)C(C)C 7.29%, Cc1c(C2Nc3ccccc3NC3=C2C(=O)CC(C)(C)C3)cnn1C (configuration not stated) -10.9%, CCOc1cccc(SCc2noc(C(=O)NC(C)C)c2C(=O)O)c1 2.92%, Cc1sc2ncnc(NCCCO)c2c1C 5.97%, Cc1sc2c(c1C)C(=O)/C(=C\Nc1ccccn1)S(=O)(=O)N2C 8.06%, CCN(C[C@H]1N[C@@](Cc2ccccc2)(C(=O)OC)[C@H]2C(=O)N(Cc3ccccc3)C(=O)[C@@H]12)S(=O)(=O)c1ccccc1 1.11%, CCN(C[C@H]1N[C@@](CC)(C(=O)OC)[C@H]2C(=O)N(C)C(=O)[C@@H]12)S(=O)(=O)c1ccc(C(F)(F)F)cc1 5.54%, Cc1ccc(-n2c3nc(=O)[nH]c(=O)c-3cc3c(C)nn(-c4ccccc4)c32)c(C)c1 2.71%, O=C1CC2C(=O)NCCN2C(=NC(=O)c2ccccc2)N1 (configuration not stated) 2.42% [at 1.6 µM], CCSc1nnc(-c2cccc(S(=O)(=O)N(CC)CC)c2)n1Cc1ccccc1 4.36%, Cc1ccc(-c2csc3nc(C)n(-n4c(C)ccc4C)c(=O)c23)o1 -2.47%, CN(C)CCOc1ccc(-c2c(-c3ccccc3)sc3ccccc23)cc1 1.19% [at 1.6 µM], COc1ccc(-c2n[nH]c(=S)n2C2CCCCC2)cc1 5.73%, Cc1nc(-c2ccc(C(=O)N3CCCC3)cc2)cs1 -1.97%, COc1ccc(OC)c(Nc2nc(-c3cccs3)cs2)c1 -4.95%, NC(=O)C1CCN(c2nc(-c3ccc4c(c3)OCCO4)cs2)CC1 -1.63%, Fc1ccc(-c2csc(Nc3ccccn3)n2)cc1 -16.8%, OCC1=C[C@@H](O)[C@@H]2C=CO[C@@H](O[C@@H]3O[C@H](CO)[C@@H](O)[C@H](O)[C@H]3O)[C@H]12 -3.31%, COc1ccc2[nH]c(=O)c(CN(CCCN(C)C)C(=O)Nc3ccc(F)cc3)cc2c1 9.27%, N#Cc1ccc(OCC(=O)Nc2ccccc2NS(=O)(=O)c2cccs2)cc1 1.65%, CC(=O)C[C@@H](O)CC(=O)[C@H]1OC(=O)[C@H](C)C/C=C\Cc2ccccc21 7.11%, Cc1cccc(C)c1NC1=NC(=S)N(c2ccc(C(=O)O)cc2)C12CCCCC2 1.15%, O=C(COc1ccc(Cl)cc1)NCCCn1ccnc1 3.44%, O=C(OCCCOC(=O)c1ccc(Br)o1)c1ccc(Br)o1 6.94%, CN(C)S(=O)(=O)c1ccc(N2CCCC2)c(C(=O)Nc2nc3ccc(F)cc3s2)c1 0.98%, COc1ccc2cc(Br)ccc2c1CC(=O)NCCCN1CCOCC1 7.11%, CSCCC(NS(=O)(=O)c1ccc2ccccc2c1)C(=O)O (configuration not stated) 2.69%, Cn1c(=O)[nH]c(=O)c2[nH]c(NCCCN3CCOCC3)nc21 -6.83%, CCOC(=O)N1CCN(c2ccc(F)cc2[N+](=O)[O-])CC1 2.68%, NC(=O)CC(NC(=S)NCc1ccccc1)C(=O)O (configuration not stated) 2.62%, O=C(c1ccc2c(c1)OCO2)N1CCCN(C(=O)c2ccc3c(c2)OCO3)CC1 -1.3%, COc1ccc(CC(=O)Nc2ccc(/C(C)=N/NC(=O)c3cccc([N+](=O)[O-])c3)cc2)cc1 -4.82%, O=C(NCC(=O)N1CCCCC1)c1sc2ccccc2c1Cl 0.7%, c1cc2c(cc1C1CCCCC1)c1c3n2CCCNC3CCC1 (configuration not stated) -0.182%, COC(=O)c1cc(S(=O)(=O)NCCCN2CCCC2=O)cn1C 2.12%, O=[N+]([O-])c1ccc(N2CCN(S(=O)(=O)c3ccc(Cl)cc3)CC2)cc1NCc1cccnc1 -4.65%, C=CCNC(=O)c1ccc(S(=O)(=O)CC)c(Cl)c1Cl 2.45%, COC(=O)C1CCN(C(=O)COC(=O)COc2ccc(C#N)cc2)CC1 2.04%, COc1cccc(NC(=S)/C(=C(\[O-])c2ccc(C)c([N+](=O)[O-])c2)[n+]2ccccc2)c1 -5.3%, Cn1nnnc1SCC(=O)NCC(=O)c1ccccc1 6.65%, O=C(CSc1nnc(CNC(=O)c2cccs2)o1)c1ccccc1 3.92%, NCc1nc(-c2ccc(Cl)cc2)no1 7.79%, CCS(=O)(=O)Nc1ccc(C2=NN(C(=O)c3ccco3)C(c3ccc(C)cc3)C2)cc1 (configuration not stated) -8.78%, CC(CN1CCCC1)OC(=O)COc1ccccc1 (configuration not stated) 0.741%, COc1ccc(C(=O)NC2CC3CCCC(C2)N3Cc2ccccc2)cc1 (configuration not stated) 5.72%, O=C(NC1CCN(S(=O)(=O)c2ccc(F)cc2)CC1)c1ccc(F)cc1 0.599%, CCN(CC)S(=O)(=O)c1ccc(N2CCOCC2)c(NC(=O)c2ccc3c(c2)OCCO3)c1 4.55%, Oc1ccccc1N1CCN(C(=S)NCc2ccccc2)CC1 3.28%, O=C(O)CCNc1ccc2c(c1)OCCO2 2.97%, COc1ccc(S(=O)(=O)Nc2cccc3c2O[C@H](CN(C)Cc2ccc(C(=O)O)cc2)[C@@H](C)CN([C@H](C)CO)C3=O)cc1 5.64%, CC(C)(C)C1CCc2[nH]c3ccccc3c(=O)c2C1 (configuration not stated) -8.54%, Cc1cc(=O)[nH]c(SCC(=O)Nc2ncc(S(=O)(=O)c3ccc([N+](=O)[O-])cc3)s2)n1 9.14%, CCn1c(=O)c(C(=O)NCCc2ccc(Cl)cc2)c(O)c2ccccc21 -3.1%
